This passage reports AC50 and outcome results from PubChem BioAssay (EPA / NIEHS).

Inconclusive results are not listed. Activity calls are given as the source filed them. The calls were made as follows, unless noted: active = hit-call score of the fitted dose curve at least 0.9, where 1 is the maximum; inactive = score below 0.9. Peptide text beside a SMILES is read from it.

Test [1] has as its target Nucleoli Translocation, AR (gene 367) (UniProt P10275). Briefly: UPITT_HCI_U2OS_AR_TIF2_Nucleoli_Antagonist: University of Pittsburgh U2OS Androgen Receptor-Transcriptional Intermediary Factor 2 (AR-TIF2) Antagonism High Content Imaging Assay for Nucleoli Translocation (AID 2283997; active = hit-call score of the fitted dose curve at least 0.9, where 1 is the maximum). The method in brief:
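U2OS cells co-expressing red-fluorescent-tagged human AR and green-fluorescent-tagged TIF2, imaged by high-content microscopy for nucleolar red fluorescence. Antagonist mode against DHT; primary screen at 20 uM final (0.2% DMSO).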

Test [2] shares this target. Briefly: UPITT_HCI_U2OS_AR_TIF2_Nucleoli_Agonist: University of Pittsburgh U2OS Androgen Receptor-Transcriptional Intermediary Factor 2 (AR-TIF2) Agonism High Content Imaging Assay for Nucleoli Translocation (AID 2283998; active = hit-call score of the fitted dose curve at least 0.9, where 1 is the maximum). The essentials: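 High-content images quantify nucleolar accumulation of RFP-fused AR in cells also expressing GFP-TIF2; the endpoint is fitted as signal gain versus DMSO controls across final concentrations of 0.195 to 50 uM.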

Test [3] has as its target Ratio of Nucleoli Translocation and Cytoplasm, AR (gene 367) (UniProt P10275). Description: UPITT_HCI_U2OS_AR_TIF2_Nucleoli_Cytoplasm_Ratio_Antagonist: University of Pittsburgh U2OS Androgen Receptor-Transcriptional Intermediary Factor 2 (AR-TIF2) Antagonism High Content Imaging Assay for Ratio of Nucleoli Translocation and Cytoplasm (AID 2283999; active = hit-call score of the fitted dose curve at least 0.9, where 1 is the maximum;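 also: antagonists lower the DHT-driven ratio of nucleolar to cytoplasmic red signal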). The essentials:
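U2OS cells expressing RFP-tagged human AR and GFP-tagged TIF2; compounds tested at 20 uM final (0.2% DMSO) in primary screen, 0.195–50 uM (0.5% DMSO) for concentration response. Readout: nucleolar-to-cytoplasmic red fluorescence ratio by high-content imaging, fitted relative to DHT.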

For test [4] the target is unchanged. Briefly: UPITT_HCI_U2OS_AR_TIF2_Nucleoli_Cytoplasm_Ratio_Agonist: University of Pittsburgh U2OS Androgen Receptor-Transcriptional Intermediary Factor 2 (AR-TIF2) Agonism High Content Imaging Assay for Ratio of Nucleoli Translocation and Cytoplasm (AID 2284000; active = hit-call score of the fitted dose curve at least 0.9, where 1 is the maximum;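 also: hits raise the red nucleolar to cytoplasm ratio above vehicle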). The essentials:
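U2OS cells expressing RFP-tagged human AR and GFP-tagged TIF2; high-content imaging ratio of nucleolar to cytoplasmic red fluorescence, fitted as gain of signal vs DMSO. Single point at 20 uM final (0.2% DMSO); concentration-response 0.195-50 uM final (0.5% DMSO).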

Test [5] in a line: CCTE_Shafer_MEA_acute_spike_number: CCTE's Neural Acute Assay for Total Number of Spikes, Shafer Lab (AID 2284008).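 As to AC50: curve fitted for decrease in spike count so AC50 reflects inhibitors.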 The essentials:
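Using an adaptive detector set to 8x rms noise, spikes were counted in 40-min windows before and after compound addition (0.03-40 uM) to rat cortical networks at 37 C; the well-level change from baseline was analysed relative to DMSO.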

Test [6] can be described thus: CCTE_Shafer_MEA_acute_firing_rate_mean: CCTE's Neural Acute Assay for Mean Firing Rate, Shafer Lab (AID 2284009).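 Also: analyzed for loss of signal so actives lower firing rate relative to DMSO.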 The method in brief: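 Rat primary cortical neurons on 48-well MEA plates, dosed at 0.03-40 uM on DIV 13 or 15; 40 min spontaneous activity recorded at 37 C before and after compound. Spike rate per electrode averaged per well, expressed as percent change from baseline.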

Test [7] is described as follows: CCTE_Harrill_HTTr_Apoptosis_MCF7: CCTE's 6-hour Apoptosis Assessment for the High-Throughput Transcriptomics (HTTr) Platform, in MCF-7 cells cultured in DMEM + 10% fetal bovine serum, Harrill Lab (AID 2284011). The method in brief: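 Apoptosis in MCF-7 cells grown in DMEM with 10% fetal bovine serum was scored after a six hour exposure by high content imaging of caspase-3/7 activation (CellEvent Caspase 3/7 Green), with DMSO serving as negative control and baseline.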

Test [8] is described as follows: CCTE_Harrill_HTTr_Viability_MCF7: CCTE's 6-hour Cell Viability Assessment for the High-Throughput Transcriptomics (HTTr) Platform, in MCF-7 cells cultured in DMEM + 10% fetal bovine serum, Harrill Lab (AID 2284010). The essentials:
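Membrane integrity was scored by high-content imaging of propidium iodide dye exclusion after a 6 h exposure across an eight-point dilution series. Data were fitted bidirectionally relative to DMSO as negative control and baseline.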

The next test concerns DIO1 (gene 1733). Description: CCTE_GLTED_hDIO1: CCTE's human Deiodinase 1 (DIO1) Inhibition Assay, Great Lakes Toxicology and Ecology Division (GLTED) Lab (AID 2283987; active = hit-call score of the fitted dose curve at least 0.9, where 1 is the maximum;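 also: isolated human DIO1 enzyme in a cell-free setup rather than cells; enzyme activity read as free iodide liberated from substrate via Sandell-Kolthoff colorimetry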). The method in brief:
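Chemicals are tested on human DIO1 without cells for 3 h. Uninhibited enzyme frees iodide, which speeds cerium(IV) reduction by arsenic and is read by spectrophotometry.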

Sequence of Ratio of Nucleoli Translocation and Cytoplasm, AR (gene 367) (P10275 whole entry, looked up): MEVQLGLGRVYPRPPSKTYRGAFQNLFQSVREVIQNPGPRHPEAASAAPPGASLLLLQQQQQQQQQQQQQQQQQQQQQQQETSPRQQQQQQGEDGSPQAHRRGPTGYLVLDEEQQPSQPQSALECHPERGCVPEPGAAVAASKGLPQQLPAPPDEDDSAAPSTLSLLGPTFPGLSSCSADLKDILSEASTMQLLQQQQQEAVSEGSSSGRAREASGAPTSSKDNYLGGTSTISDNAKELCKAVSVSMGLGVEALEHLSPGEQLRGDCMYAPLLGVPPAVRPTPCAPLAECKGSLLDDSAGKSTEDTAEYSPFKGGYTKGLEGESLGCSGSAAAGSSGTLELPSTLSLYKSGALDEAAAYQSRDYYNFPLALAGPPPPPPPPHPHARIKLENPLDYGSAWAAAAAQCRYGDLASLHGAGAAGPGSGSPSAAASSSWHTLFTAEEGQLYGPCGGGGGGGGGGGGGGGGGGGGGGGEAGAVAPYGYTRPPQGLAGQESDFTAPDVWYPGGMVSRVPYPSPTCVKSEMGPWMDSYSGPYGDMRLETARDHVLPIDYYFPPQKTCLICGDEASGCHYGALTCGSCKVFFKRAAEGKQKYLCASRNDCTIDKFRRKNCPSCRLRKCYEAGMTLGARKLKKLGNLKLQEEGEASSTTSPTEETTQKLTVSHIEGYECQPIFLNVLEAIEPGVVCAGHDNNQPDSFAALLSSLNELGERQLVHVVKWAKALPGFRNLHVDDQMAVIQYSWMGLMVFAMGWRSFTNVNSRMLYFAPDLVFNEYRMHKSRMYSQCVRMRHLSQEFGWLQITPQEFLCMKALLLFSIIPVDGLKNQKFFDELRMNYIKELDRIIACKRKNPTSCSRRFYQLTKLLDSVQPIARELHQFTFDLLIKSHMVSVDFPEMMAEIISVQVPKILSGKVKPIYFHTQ
Sequence of Nucleoli Translocation, AR (gene 367) (P10275 whole entry, looked up): as above

As for `C=C1C[C@H]2[C@@H]3C=C(C)C4=CC(=O)CC[C@]4(C)[C@H]3CC[C@]2(C)[C@@]1(OC(C)=O)C(C)=O`, the AC50 (as a rule, the concentration at which the activity in the assay is half-maximal) is 0.0947 µM (active) in test [1] and 4 µM (active) in test [2]. Besides, the outcome in test [3] and in test [4] was inactive.
On to `Nc1cccc(N)n1`, for which the values for the AC50 in test [5] and in [6] were 0.00505 µM (active) and 0.00319 µM (active), respectively.
Take `CCCCCCCCCC(C)=O`: the result in test [2] and in test [4] was inactive.
As for `CC(=O)OC1CCCCC1C(C)(C)C` (stereo not given), the outcome in [4] and in test [7] was inactive.
Consider `N#Cc1ccc(C(c2ccc(C#N)cc2)n2cncn2)cc1`, for which the compound was classed as inactive in test [1], in test [2] and in [4].
Turning to `Oc1ccc(-c2ccccc2)c(Cl)c1`, the values for the AC50 in test [1] and in [2] were 13.8 µM (active) and 13.4 µM (active), respectively. For the same compound, the outcome in test [3], in [4] and in test [8] was inactive.
Turning to `COc1ccc(C(=O)c2ccccc2)c(O)c1`, the AC50 in test [1] is 50 µM (active). Besides, the result in [3] and in test [7] was inactive.
Take `CC(C)C(=O)OCCc1ccccc1`: the compound was called inactive in test [5] and in test [6].
With `CCCCCCCCCCCCCC(=O)OC(C)C`, the outcome in test [2], in [3], in [4] and in test [7] was inactive.
For `CCCCCCCOC(=O)c1ccc(O)cc1`, in the test with DIO1 (gene 1733), the AC50 is 75 µM (active).
With `CCCCCCCCCCCCc1ccc(O)cc1`, in the test with DIO1 (gene 1733), the AC50 was 31.5 µM (active).
For `COC(=O)[C@H](Cc1ccccc1)NC(=O)[C@@H](N)CC(=O)O` (H-Asp-Phe-OMe), the compound was called inactive in test [5] and in test [6].
With `Oc1ccc(/C=C/c2cc(O)cc(O)c2)cc1`, the AC50 in [1] is 5.07 µM (active). Also, the result in test [3] was inactive.
On to `CC1(C)CC(O)CC(C)(C)N1[O]`, for which the compound was called inactive in test [5], in test [6] and in test [7].
For the compound `CC12CCC(CC1)C(C)(C)O2`, the outcome in test [8] was inactive.
As for `CC(=O)CC(=O)Nc1ccccc1C`, the result in test [8] was inactive.
As for `O=C(O)CCCC(=O)O`, in [8], the outcome was inactive.
For `COc1ccc(-c2coc3cc(O)cc(O)c3c2=O)cc1`, in test [8], the result was inactive.
`CC(=O)OC/C=C(/C)CCC=C(C)C`: the result in [8] and in [7] was inactive.
For `CCOC(=O)/C=C\C(=O)OCC`, in test [8], the result was inactive.
As to `Oc1ccccc1Cc1ccccc1O`, the AC50 in [5] and in test [6] was 0.207 µM (active) each time. For the same compound, the outcome in [8] and in [7] was inactive.
Consider `C=C(C)[C@@H]1CC=C(C)CC1`, for which, in test [8], the outcome was inactive.
In the case of `Nc1nc(N)nc(-c2ccccc2)n1`, the outcome in test [5] and in test [6] was inactive.
As to `C1CNCCN1`, the compound was called inactive in [5], in test [6], in test [8] and in test [7].
With `Nc1ncnc2nc[nH]c12`, in test [8], the outcome was inactive.
Take `O=C(OCc1ccccc1)c1ccc(O)cc1`: the outcome in test [8] was inactive.
With `CCCCCCCC(=O)OCC(COC(=O)CCCCCCC)OC(=O)CCCCCCC`, the outcome in test [8] was inactive.
With `CC1=CCC(C(C)C)C=C1` (stereo not given), the outcome in [8] was inactive.
Consider `CC(=O)CCC=C(C)C`, for which the outcome in test [8] was inactive.
Still for that read-out and setting: in the case of `CC(=O)/C=C/C1C(C)=CCCC1(C)C` (stereo not given) it was “inactive”.
`CC/C=C\CCOC(=O)c1ccccc1O`: the compound was called inactive in [5], in [6] and in [7].
For `CCCCCCC=O`, the result in test [8] and in [7] was inactive.
As to `CCCCCC(=O)OCC`, the outcome in [8] was inactive.
Turning to `CCCC(C)C(=O)OCC` (stereo not given), the outcome in [5], in [6], in test [8] and in test [7] was inactive.
On to `O=C(O[C@@H]1Cc2c(O)cc(O)cc2O[C@@H]1c1cc(O)c(O)c(O)c1)c1cc(O)c(O)c(O)c1`, for which, in [8], the outcome was inactive.
Take `Cc1noc(NS(=O)(=O)c2ccc(N)cc2)c1C`: the result in [8] was inactive.
Regarding `Nc1ccc(C(=O)O)cc1`, the outcome in test [8] was inactive.
`CCCCCCCCCCCC(=O)N(C)CC(=O)O`: the compound was called inactive in [5] and in test [6].
On to `Cn1ccnc1`, for which the outcome in [8] was inactive.
On to `Cc1c(C(=O)c2c[nH]n(C)c2=O)ccc(S(C)(=O)=O)c1C1=NOCC1`, for which the compound was called inactive in test [5], in [6], in [8] and in test [7].
On to `CC(C)CO`, for which, in test [8], the outcome was inactive.
Turning to `CC(C)(CO)C(O)C(=O)NCCCO` (stereo not given), the result in test [8] was inactive.
In the case of `Cc1c[nH]c(=O)[nH]c1=O`, the outcome in test [8] was inactive.
Take `C=Cc1ccc(OC(C)=O)cc1`: the outcome in test [7] was inactive.
Consider `CC(C=O)c1ccccc1` (stereo not given), for which the outcome in [7] was inactive.
For `Oc1c(Cl)cc(Cl)c(Cl)c1Cl`, the outcome in [8] and in test [7] was inactive.
On to `N#Cc1ccc(C2CCCc3cncn32)cc1` (stereo not given), for which the result in test [7] was inactive.
For `CCCCOCCOC(=O)COc1ccc(Cl)cc1Cl`, the result in [8] and in test [7] was inactive.
Consider `O=C(O)CCC(=O)O`, for which the result in [7] was inactive.
On to `CCCCCCO`, for which the outcome in [8] and in test [7] was inactive.
With `Fc1ccc(Br)cc1`, the result in [7] was inactive.
For the compound `CC=CC(=O)OCC(C)C`, the outcome in test [8] and in [7] was inactive.
As for `N=C1C=CC(=C(c2ccc(N)cc2)c2ccc(N)cc2)C=C1`, the AC50 in test [8] is 1.06 µM (active). Also, in test [7], the result was inactive.
As to `NNS(=O)(=O)c1ccc(Oc2ccc(S(=O)(=O)NN)cc2)cc1`, the outcome in test [8] and in test [7] was inactive.
Turning to `Cc1ccc([N+](=O)[O-])cc1N`, the result in test [8] and in test [7] was inactive.
On to `CCCCC(C=O)CC` (stereo not given), for which the result in test [8] and in test [7] was inactive.
As to `CC(C)[N+](C)(CCOC(=O)C1c2ccccc2Oc2ccccc21)C(C)C`, the result in test [7] was inactive.
For the compound `CC(=O)OCC=C(C)C`, the result in test [8] and in test [7] was inactive.
Take `O=C(Oc1ccccc1)c1ccccc1O`: the result in test [7] was inactive.
`CN(C)c1ccc2nc3ccc(=[N+](C)C)cc-3sc2c1`: the outcome in test [7] was inactive.
As to `C=C(C)C1CC=C(C)CC1` (stereo not given), the result in test [8] and in test [7] was inactive.
Take `CCOC(=O)C1=NN(c2ccc(Cl)cc2Cl)C(C)(C(=O)OCC)C1` (stereo not given): in test [7], the result was inactive.
Regarding `CCCCC1C(=O)N(c2ccccc2)N(c2ccccc2)C1=O`, the result in [8] and in test [7] was inactive.
For the compound `COC(Cc1ccccc1)OC`, the result in test [8] and in test [7] was inactive.
Regarding `CC1CCC(=O)C1=O` (stereo not given), the outcome in test [8] and in test [7] was inactive.
In the case of `C1CCSC1`, the result in [8] and in [7] was inactive.
Take `CC(C)OC(=O)c1ccccc1`: the result in test [7] was inactive.
As to `O=C(O)/C=C/c1ccccc1`, the result in [7] was inactive.
Consider `CC(=O)c1ccc(S(=O)(=O)NC(=O)NC2CCCCC2)cc1`, for which the outcome in test [7] was inactive.
With `CC(=O)OCCc1ccccc1`, in test [7], the outcome was inactive.
Consider `CCCCCCCO`, for which the outcome in test [7] was inactive.
Consider `CC(C)(C)NC(=O)[C@H]1CC[C@H]2[C@@H]3CC[C@H]4NC(=O)C=C[C@]4(C)[C@H]3CC[C@]12C`, for which the result in test [8] and in test [7] was inactive.
For `C=CCCCCCCCCC=O`, the outcome in [8] and in test [7] was inactive.
For the compound `CCOC(=O)C1=NOC(c2ccccc2)(c2ccccc2)C1`, in test [7], the outcome was inactive.
